Assay results as given in ChEMBL document CHEMBL1157539, “Thousands of chemical starting points for antimalarial lead identification” (Nature, 2010).

Assays:
Format in all cases: functional
Plasmodium falciparum [1] = experiment: GSK_TCMDC: Inhibition of Plasmodium falciparum 3D7 in whole red blood cells, using parasite LDH activity as an index of growth. Test compounds present at 2uM
Plasmodium falciparum [2] = experiment: GSK_TCMDC: Inhibition of Plasmodium falciparum Dd2 in whole red blood cells, using parasite LDH activity as an index of growth. Test compounds present at 2uM
HepG2 = experiment: GSK_TCMDC: Percent inhibition of human HepG2 cell line. Test compounds present at 10uM.

SMILES | Inhibition (Plasmodium falciparum [1]) [%] | Inhibition (Plasmodium falciparum [2]) [%] | Inhibition (HepG2) [%]
COc1ccc(CNCCc2cccs2)cc1-c1cccc(S(=O)(=O)NCCN2CCCC2)c1.O=C(O)C(F)(F)F | 98 | 41 | 56
O=C(Nc1ccc(F)cc1F)NC1CCN(c2ccnc3cc(Cl)ccc23)C1.O=C(O)C(F)(F)F (stereo not drawn) | 100 | 82 | 25
O=CO.c1ccc(-c2ccc(CNCCCNc3nc4ccccc4[nH]3)cc2)cc1 | 95 | 0 | 20
Cc1cc(N)c2cc(NC(=O)c3cc(C(F)(F)F)cc(C(F)(F)F)c3)ccc2n1.Cl | 100 | 99 | 100
CC(C)c1ccc(C(NC(=O)C2CCCCC2)c2ccc3cccnc3c2O)cc1 (stereo not drawn) | 89 | 70 | 46
COc1ccc2ncc(F)c(CCN3CCC(NCc4cc5c(cn4)OCCS5)CC3)c2c1.Cl | 89 | 40 | 4
CCOc1cc(Cc2cnc(N)nc2N)cc(OCC)c1OCC | 97 | 0 | 0
CS(=O)(=O)c1ccc(CNCc2ccc(-c3ccc(-c4nc5cc(C(F)(F)F)ccc5[nH]4)s3)cc2)cc1.O=C(O)C(F)(F)F | 100 | 98 | 49
CCCCNc1ccc(C(=O)NC2CCN(C[C@H](O)c3ccnc4ccc(OC)cc34)CC2)cc1 | 90 | 64 | 12
COc1ccc(O)c(-c2sc(N=C(N)N)nc2-c2ccccc2)c1 | 100 | 96 | 2
Nc1c(Cl)cc(C(O)CNCCCCCCOCCc2ccc(CO)s2)cc1Cl.O=C(O)/C=C/C(=O)O (stereo not drawn) | 86 | 71 | 1
N#Cc1cccc(C(=O)Nc2ccc(-c3cccc(CN4CCCC4)c3)cc2)c1.O=C(O)C(F)(F)F | 100 | 79 | 15
COC(=O)c1cccc(CNCc2cccc(-c3cccc(-c4nc5ccccc5[nH]4)c3)c2)c1.O=C(O)C(F)(F)F | 95 | 58 | 3
Cc1nc2ccccc2c(O)c1[N+](=O)[O-] | 88 | 0 | 5
CSc1cccc(Nc2nc3ccc(S(=O)(=O)NCC(C)C)cc3n2C(C)C(C)C)c1 (stereo not drawn) | 93 | 91 | 3
O=C(c1cccc(-c2noc(C(F)(F)F)n2)c1)N1CCN(C(=O)c2ccc3cc[nH]c3c2)CC1 | 94 | 85 | 15

SMILES | Inhibition (Plasmodium falciparum [1]) [%] | Inhibition (Plasmodium falciparum [2]) [%] | Inhibition (HepG2) [%]
COc1c(F)ccc2ncc(Cl)c(CCN3CCC(NCc4ccc5c(n4)NC(=O)CS5)CC3)c12.Cl | 98 | 29 | 30
OC(CNc1ccnc(Nc2ccc(Cl)cc2)n1)c1ccc(C(F)(F)F)cc1 (stereo not drawn) | 100 | 94 | 0
COc1ccc(C2C(C(=O)Nc3ccc4c(c3)OCO4)c3cc(OC)c(OC)cc3C(=O)N2C)cc1 (stereo not drawn) | 89 | 54 | 12
CC(C)Cn1cc(C2CCN(CCN3CCC(CNC(=O)c4ccc(-c5ccc(C#N)cc5)cc4)CC3)CC2)c2ccccc21 | 100 | 98 | 28
CCOC(=O)C(C(C)=O)C(c1ccccc1)C(C(C)=O)C(=O)OCC (stereo not drawn) | 95 | 14 | 6
CC(NC(=O)c1ccc(O)c(-c2ccc(Cl)c(Cl)c2)c1)C(=O)NC1CCCCC1 (stereo not drawn) | 96 | 82 | 0
Fc1cccc(C=NN=c2cc[nH]c3ccccc23)c1 | 100 | 72 | 3
COc1ccc(NC(=O)Nc2ccc(Nc3nc(C)cc(N4CCCC4)n3)cc2)cc1 | 100 | 100 | 14
CCCN(CCC)CCCOc1ccc(C(=O)c2c(-c3ccc(OCCCN(CCC)CCC)cc3)oc3ccc(Cl)cc23)cc1.Cl | 96 | 95 | 100
Brc1ccc(Nc2nc(NCc3ccccc3)c3ccccc3n2)cc1 | 100 | 99 | 24
COc1ccc(-c2cc(-c3ccc(S(C)(=O)=O)cc3)cnc2N)cn1 | 94 | 99 | 5
CC(=O)Nc1cccc(C(=O)Nc2ccc(-c3ccc(-c4nc5cccc(C)c5[nH]4)s3)cc2)c1 | 93 | 20 | 94
CCN1CCC(N(Cc2ccc(-c3ccc(C(F)(F)F)cc3)cc2)C(=O)Cn2c(CCc3cccc(F)c3F)cc(=O)c3c2CCCC3)CC1.O=C(O)C(O)C(O)C(=O)O | 100 | 96 | 55
CCCCNc1c(CC)c(C)c(C#N)c2nc3ccccc3n12 | 100 | 100 | 3
Cc1nc(-c2cccc(Nc3nccc(NCC(O)c4ccccc4C)n3)c2)cs1 (stereo not drawn) | 92 | 14 | 38
